PAFAH1B2 inh: PAFAH1B2 enzyme inhibitors, primary screen, biochemical, fluorescence polarization, human. AID 492953, 2010. 340,000 compounds, 1.2% hits. recombinant PAFAH1B2, FP-rhodamine activity probe. inhibition, % at 3.39 µM;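 active means inhibition above the mean of all tested compounds plus 3 SD, cut at about 24% in these data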;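 further: 0% = enzyme with DMSO and 100% = wells lacking PAFAH1B2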
Target sequence (P68402 whole entry, looked up): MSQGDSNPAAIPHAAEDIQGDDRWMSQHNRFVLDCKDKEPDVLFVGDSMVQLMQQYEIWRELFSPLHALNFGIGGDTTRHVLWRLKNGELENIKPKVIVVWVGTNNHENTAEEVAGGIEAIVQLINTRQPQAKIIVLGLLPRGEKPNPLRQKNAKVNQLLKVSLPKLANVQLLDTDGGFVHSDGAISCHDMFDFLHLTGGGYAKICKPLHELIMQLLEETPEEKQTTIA
PP5 primary: PP5 phosphatase inhibitors, primary screen, biochemical, fluorescence | 320,000 compounds, 0.18% hits | purified PP5c, OMFP substrate fluorescence | inhibition, % at 6.7 µM;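 active means inhibition above the campaign's mean inhibition across all tested compounds plus 3 SD, cut at about 9.5% in these data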;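 further: 0% = DMSO only and 100% = 100 µM cantharidin control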
PAFAH1B3 FP inh: PAFAH1B3 enzyme inhibitors, primary screen, biochemical, fluorescence polarization, human; Platelet-activating factor acetylhydrolase IB subunit alpha1 (Homo sapiens), Q15102; recombinant PAFAH1B3, FP-rhodamine probe; inhibition, % at 3.39 µM; 340,000 compounds, 0.28% hits; AID 492972, 2010;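 active means inhibition above the screen-wide average of all tested compounds plus 3 SD, cut at about 25% in these data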;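 further: 0% = enzyme with DMSO only and 100% = wells lacking PAFAH1B3 protein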
pPAFAH FP inh: pPAFAH enzyme inhibitors, primary screen, biochemical, fluorescence polarization, human; 330,000 compounds, 1.5% hits; AID 463082, 2010; inhibition, % at 3.39 µM; recombinant pPAFAH, FP-rhodamine probe fluorescence polarization; Platelet-activating factor acetylhydrolase (Homo sapiens), Q13093;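 active means inhibition above the mean inhibition across the screen plus 3 SD, cut at about 25% in these data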;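 further: inhibitors block binding of the rhodamine activity-based probe so polarization drops; 0% = enzyme with DMSO and 100% = wells lacking pPAFAH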
PP1 inh: PP1-alpha phosphatase inhibitors, primary screen, counter-screen for PP5 inhibitor project, biochemical, fluorescence, OMFP substrate, single point | Serine/threonine-protein phosphatase PP1-alpha catalytic subunit (Homo sapiens), P62136 | purified PP1alpha | inhibition, % at 6.7 µM | 320,000 compounds, 0.9% hits;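 active means inhibition above the mean inhibition of all tested compounds plus 3 SD, computed separately for each screening campaign, cut at about 15% in these data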
Target sequence (P62136 whole entry, looked up): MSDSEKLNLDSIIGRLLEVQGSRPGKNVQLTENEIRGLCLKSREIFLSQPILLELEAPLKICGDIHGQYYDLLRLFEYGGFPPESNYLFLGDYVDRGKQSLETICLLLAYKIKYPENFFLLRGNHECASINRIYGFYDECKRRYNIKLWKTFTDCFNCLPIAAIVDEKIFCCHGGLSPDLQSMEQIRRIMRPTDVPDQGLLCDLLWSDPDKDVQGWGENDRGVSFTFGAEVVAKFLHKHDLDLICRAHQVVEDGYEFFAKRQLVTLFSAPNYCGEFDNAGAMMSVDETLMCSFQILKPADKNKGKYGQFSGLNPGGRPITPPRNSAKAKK
PAFAH2 inh: PAFAH2 enzyme inhibitors, primary screen, biochemical, fluorescence polarization, human | recombinant PAFAH2, FP-rhodamine activity probe | inhibition, % at 3.39 µM | 340,000 compounds, 0.99% hits;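 active means inhibition above the mean over all tested compounds plus 3 SD, cut at about 30% in these data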;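 further: inhibitors block probe labeling of enzyme so polarization drops; 0% = enzyme with DMSO and 100% = wells lacking PAFAH2 protein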
PP1 confirm: PP1 phosphatase inhibitors, confirmation, biochemical, fluorescence, OMFP substrate, triplicate; shares compounds with PP1 inh; purified PP1alpha; inhibition, % at 6.7 µM; 1,900 compounds, 52% hits; AID 2358, 2010;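 active means mean PP1 inhibition above a set limit taken from the earlier primary screen, cut at about 15% in these data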
PP5 counter: PP5 phosphatase inhibition by PP1 hits, confirmation, counter-screen for PP1 inhibitor project, biochemical, fluorescence, triplicate; inhibition, % at 6.7 µM; 1,900 compounds, 4% hits; shares compounds with PP1 inh; purified PP5c, OMFP fluorescence;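 active means mean PP5 inhibition over triplicate wells above about 9.5% taken from the earlier PP1 screen, limit read from the data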
* marks the source's active call; other numbers are inactive results; · = no result given. Shown are actives, neighbours in structure and some others; about 3.4% of the full set was active somewhere.

SMILES	PAFAH1B2 inh	PP5 primary	PAFAH1B3 FP inh	pPAFAH FP inh	PP1 inh	PAFAH2 inh	PP1 confirm	PP5 counter
O=C(COc1ccc(Br)cc1)Nc1nnc(C2CC2)s1	-10	1	-8	5	4	7	·	·
CC1=CCC2COC(c3ccc[n+](Cc4ccccc4)c3)C1C2 (stereo not drawn)	7	2	-1	1	0	8	·	·
CCCNC(=O)Cn1cnc2sc(C(=O)N3CCN(CCC)CC3)c(C)c2c1=O	5	-1	8	0	-2	-18	·	·
COc1ccc(C)cc1NC(=O)c1cc2c(s1)CCC2	1	1	2	7	18*	0	-1	-2
O=S(=O)(c1cccs1)N1CCN(Cc2cccc(F)c2)CC1	3	2	5	6	27*	5	1	0
Cc1ccc(S(=O)(=O)N(CC(=O)N=Nc2c(O)[nH]c3ccccc23)c2ccc(C)c(C)c2)cc1	-4	4	-14	-5	19*	-18	19*	1
O=c1cc(O)nc(SCc2ccccc2)n1-c1ccc(Cl)cc1	0	1	-3	10	21*	0	4	-2
Cc1ccc2nc(-c3ccccn3)c(Nc3ccccc3C)n2c1	6	4	6	17	30*	-1	42*	5
COc1ccc2[nH]c(=O)c(CN(CCO)S(=O)(=O)c3c(C)ccc4nsnc34)cc2c1	0	2	1	4	55*	-4	0	0
COc1cc(Cn2c(N)c(C#N)c3nc4ccccc4nc32)cc(OC)c1	0	6	2	-9	18*	11	8	6
COc1cc(/C=N/n2cnnc2)ccc1OCCOc1ccccc1	4	1	2	3	2	-2	·	·
Cc1ccc(NC(=O)COC(=O)CCC(=O)c2cccs2)cc1S(=O)(=O)N1CCOCC1	5	4	9	7	-3	-1	·	·
COc1ncccc1C(=O)N1CCCC(N2CCN(c3cccc(Cl)c3)CC2)C1 (stereo not drawn)	2	2	2	1	49*	-1	-7	-6
O=C(N/N=C/c1ccc(N2CCOCC2)cc1)c1ccc(NS(=O)(=O)c2cccs2)cc1	0	1	2	7	2	0	·	·
Cc1ccc(-c2cc(C(=O)N/N=C/c3ccco3)[nH]n2)cc1	-3	-7	5	6	-56	-2	-5	-5
O=C(N/N=C/c1cc2ccccc2nc1Cl)/C(=C/c1cccs1)NC(=O)c1ccccc1	-14	1	-32	-44	18*	-30	7	-1
O=C1C2CCCN2C(=O)N1CCCCN1CCN(c2ccccc2)CC1 (stereo not drawn)	3	-1	3	9	-2	-108	·	·
CCOC(=O)/C(=C\c1ccc(N2CCC(c3ccccc3)=N2)cc1)C(C)=O	3	·	2	·	·	-6	·	·
CCn1c(=O)c(C(=O)NCCN2CCCCC2)c(O)c2ccccc21	-1	3	15	-3	-1	-2	·	·
CCCn1c(N2CCC(Cc3ccccc3)CC2)nc2c1c(=O)[nH]c(=O)n2C	3	5	8	13	0	8	·	·
CCc1ncc(C)[nH]1	·	2	·	3	0	·	·	·
CCCCCCCCCCOC(=O)Cn1c(COc2ccccc2OC)[n+](C)c2ccccc21	2	1	3	10	34*	7	1	2
C#CCOCCOCCOCCNc1nc(N2CCN(C(=O)CCCCCCCCCCNC(=O)[C@H](CCCCN)n3cc(C)nn3)CC2)nc(N2CCN(C(=O)CCCCCCCCCCNC(=O)[C@@H]([C@H](C)CC)n3cc(CCCCCN)nn3)CC2)n1	-4	5	21	0	60*	-6	28*	-1
COc1ccc2nc(NC(=O)c3cccc(-c4cc5ccccc5oc4=O)c3)sc2c1	-9	-1	-9	3	23*	-15	26*	-3
N#CC1CCN(C(=O)c2ccc3c(Cl)c4c(nc3c2)CCCC4)CC1	5	2	5	4	23*	10	-1	-4
SMILES	PAFAH1B2 inh	PP5 primary	PAFAH1B3 FP inh	pPAFAH FP inh	PP1 inh	PAFAH2 inh	PP1 confirm	PP5 counter
Cc1ccc(C(=O)NCCc2cccs2)cc1	4	1	-6	7	-5	-8	·	·
CCN(CC)S(=O)(=O)c1ccc(N2CC(C(=O)NC3(C)CCS(=O)(=O)C3)CC2=O)cc1 (stereo not drawn)	2	0	4	2	-1	2	·	·
COc1cc(/C=C/C(=O)OCC(=O)Nc2ccc(NC(C)=O)cc2)cc(S(=O)(=O)N2CCc3ccccc32)c1OC	-4	-2	10	2	-6	3	·	·
COc1ccc(CCNC(=O)COc2ccc(S(=O)(=O)NCC(C)C)cc2Cl)cc1OC	2	2	-13	15	18*	3	-1	0
O=C(Nc1ccc(S(=O)(=O)N2CCOCC2)cc1)C1CCCCC1	1	1	2	3	-5	4	·	·
CCC1CCCCN1CCCNC(=O)C(C)n1nc(C)c2sc3ccccc3c2c1=O (stereo not drawn)	3	1	8	-1	-2	8	·	·
COc1ccc(C(CNC(=O)c2cc(F)c(F)c(F)c2F)N2CCOCC2)cc1 (stereo not drawn)	2	3	-3	0	-13	-2	·	·
COc1ccc(OC)c(/C=C/c2ccc3cccc(O)c3n2)c1	2	4	0	-1	19*	1	18*	-2
Cc1cccc(NC(=O)CN2C(=O)N/C(=C\c3ccc(N4CCOCC4)cc3)C2=O)c1	5	0	3	9	20*	5	25*	-4
CC(C)(C)c1ccc(/C=C/C(=O)N2CCc3ccccc3C2)cc1	8	3	19	1	5	0	·	·
CC1Nc2ncnc(N3CCc4ccccc4C3)c2N(Cc2ccc(Br)cc2)C1=O (stereo not drawn)	3	4	-14	3	23*	-19	19*	0

Compound activity (PubChem)
